Assay results reported in the supplement of paper PMC13380429.
Where a name gives a salt, the structure may show the parent alone.

Tested on: Vero E6 infected with SARS-CoV-2
Assay: inhibition of SARS-CoV-2 cytopathic effect; higher = more antiviral protection, active = above 15
Details: 48 h

Measured: inhibition of SARS-CoV-2 cytopathic effect

COc1ccc(Nc2nccc(NCCO)n2)cc1 [cardiogenol-C]
inactive: 1 nM 0.83% | 8.33 nM -0.02% | 100 nM -0.4% | 833.33 nM 0.3% | 10000 nM 1.2%

C[C@]1(c2nc3c(C(N)=O)cccc3[nH]2)CCCN1 [veliparib]
inactive: 1 nM 3.9% | 8.33 nM 7.83% | 100 nM 5.13% | 833.33 nM 4.23% | 10000 nM 8.58%

COc1cc2nccc(Oc3ccc(NC(=O)C4(C(=O)Nc5ccc(F)cc5)CC4)cc3)c2cc1OC [cabozantinib]
inactive: 1 nM 1.77% | 8.33 nM 1.83% | 100 nM -0.89% | 833.33 nM -1.04% | 10000 nM -14.2%

O=C1C[C@@H]2OCC=C3CN4CC[C@]56c7ccccc7N1[C@H]5[C@H]2[C@H]3C[C@H]46 [strychnine]
inactive: 1 nM -0.53% | 8.33 nM 0.64% | 100 nM 5.93% | 833.33 nM 3.93% | 10000 nM 1.26%

C[C@H](N[C@@H](CCc1ccccc1)C(=O)O)C(=O)N1CCC[C@H]1C(=O)O [enalaprilat]
inactive: 1 nM -0.58% | 8.33 nM 1.11% | 100 nM -0.39% | 833.33 nM 1.61% | 10000 nM 2.39%

N#C[C@H](O[C@@H]1O[C@H](CO[C@@H]2O[C@H](CO)[C@@H](O)[C@H](O)[C@H]2O)[C@@H](O)[C@H](O)[C@H]1O)c1ccccc1 [amygdalin]
inactive: 1 nM 0.51% | 8.33 nM -1.9% | 100 nM 0.79% | 833.33 nM -1.12% | 10000 nM 0.27%

CC(C)Oc1ccc(-c2nc(-c3cccc4c3CC[C@H]4NCCC(=O)O)no2)cc1C#N
inactive: 1 nM -2.71% | 8.33 nM -1.13% | 100 nM 0.51% | 833.33 nM 2.4% | 10000 nM -0.03%

CCN1CCN(C(=O)Cc2ccc(Nc3ncc(F)c(Nc4ccc(C(=O)Nc5ccccc5Cl)cc4)n3)cc2)CC1 [aurora-a-inhibitor-i]
inactive: 1 nM -0.07% | 8.33 nM -0.73% | 100 nM -0.58% | 833.33 nM 0.9% | 10000 nM 4.49%

CC(C)c1cc2c(cc1S(=O)(=O)O)[C@@]1(C)CCC[C@@](C)(C(=O)O)[C@@H]1CC2 [ecabet]
inactive: 1 nM -2.02% | 8.33 nM 0% | 100 nM -1.76% | 833.33 nM 0.14% | 10000 nM -0.11%

O=C(/C=C/c1c(C(=O)O)[nH]c2cc(Cl)cc(Cl)c12)Nc1ccccc1 [gavestinel]
inactive: 1 nM -3.94% | 8.33 nM -3.2% | 100 nM -2.69% | 833.33 nM -2.17% | 10000 nM -3.95%

C[C@H](NCc1ccc(OCc2cccc(F)c2)cc1)C(N)=O [safinamide]
inactive: 1 nM 4.62% | 8.33 nM 5.34% | 100 nM 2.52% | 833.33 nM 0.07% | 10000 nM -0.48%

CC(C)(C)CC(C)(C)c1ccc(O)c(Cc2ccc(Cl)cc2Cl)c1 [clofoctol]
inactive: 1 nM 3.11% | 8.33 nM 0.06% | 100 nM 2.41% | 833.33 nM 3.05% | 10000 nM -0.97%

O=C(C[S+]([O-])C(c1ccccc1)c1ccccc1)NO (stereo not given) [adrafinil]
inactive: 1 nM -1.03% | 8.33 nM -1.5% | 100 nM -3.32% | 833.33 nM 1.58% | 10000 nM -1.53%

O=C(NCCO)c1cc(C(=O)NCCO)cc(C(=O)NCCO)c1
inactive: 1 nM -0.77% | 8.33 nM -1.01% | 100 nM -1.2% | 833.33 nM -1.25% | 10000 nM 0.61%

CN[C@@H](C)C(=O)N[C@H](C(=O)N1CCC[C@H]1C(=O)N[C@H]1c2ccccc2C[C@H]1OCC#CC#CCO[C@@H]1Cc2ccccc2[C@@H]1NC(=O)[C@@H]1CCCN1C(=O)[C@@H](NC(=O)[C@H](C)NC)C1CCCCC1)C1CCCCC1
inactive: 1 nM 0.65% | 8.33 nM 4.06% | 100 nM 1.35% | 833.33 nM -6.56% | 10000 nM -3.86%

COCCOC(=O)C1=C(C)NC(C)=C(C(=O)OC(C)C)C1c1cccc([N+](=O)[O-])c1 (stereo not given) [nimodipine]
inactive: 1 nM -2.49% | 8.33 nM -0.07% | 100 nM -1% | 833.33 nM 1.52% | 10000 nM 1.16%

O=C(Nc1cccc(Cl)c1)c1ccccn1
inactive: 1 nM 0.86% | 8.33 nM -0.89% | 100 nM -2.59% | 833.33 nM 0.62% | 10000 nM 0.73%

Oc1c(Cl)cc(Cl)cc1Sc1cc(Cl)cc(Cl)c1O [bithionol]
inactive: 1 nM 0.29% | 8.33 nM 0.59% | 100 nM -0.92% | 833.33 nM -0.55% | 10000 nM 2.32%

CC(CN(C)C)C(C)(O)Cc1ccc(Cl)cc1 (stereo not given) [clobutinol]
inactive: 1 nM -0.23% | 8.33 nM 2.65% | 100 nM 1.61% | 833.33 nM -3.1% | 10000 nM -0.69%

CC#CCC(C)[C@H](O)/C=C/[C@@H]1[C@H]2C/C(=C/CCCC(=O)O)C[C@H]2C[C@H]1O (stereo not given in full) [iloprost]
inactive: 1 nM -0.22% | 8.33 nM -1.1% | 100 nM -0.18% | 833.33 nM -2.21% | 10000 nM -1.94%

Oc1cc(O)cc(/C=C/c2ccc(O)c(O)c2)c1 [piceatannol]
inactive: 1 nM 2.41% | 8.33 nM -0.84% | 100 nM -0.97% | 833.33 nM 0.83% | 10000 nM 2.32%

COc1c(C)cnc(Cn2cnc3c(Cl)nc(N)nc32)c1C
inactive: 1 nM -0.38% | 8.33 nM 2.24% | 100 nM 0.07% | 833.33 nM 3.31% | 10000 nM 6.01%

CCSC(=N)N [EIT-hydrobromide]
inactive: 1 nM 0.03% | 8.33 nM -1.2% | 100 nM -0.94% | 833.33 nM -0.69% | 10000 nM -1.4%

O=C(O)C(Cc1ccccc1[N+](=O)[O-])=NNc1nc(-c2ccc(Cl)c(Cl)c2)cs1
inactive: 1 nM 4.49% | 8.33 nM -0.65% | 100 nM -1.01% | 833.33 nM 3.78% | 10000 nM 0.02%

CC(C)(C)NCC(O)c1cc(Cl)c(N)c(Cl)c1 (stereo not given) [clenbuterol]
inactive: 1 nM -0.45% | 8.33 nM -0.13% | 100 nM 1.96% | 833.33 nM -0.35% | 10000 nM -2.77%

CC(C)NCC(O)c1ccc([N+](=O)[O-])cc1 (stereo not given) [nifenalol]
inactive: 1 nM -3.06% | 8.33 nM 0.04% | 100 nM -1.08% | 833.33 nM 0.11% | 10000 nM -2.75%

COc1ccc(CCNCc2ccc(OCc3ccc(Cl)nc3)c(OC)c2)cc1OC
inactive: 1 nM -1.43% | 8.33 nM 0.63% | 100 nM -0.05% | 833.33 nM -1.6% | 10000 nM -2.68%

C[C@H](O)[C@H](O)[C@H]1CNc2nc(N)[nH]c(=O)c2N1 [sapropterin]
inactive: 1 nM -2.03% | 8.33 nM 2.62% | 100 nM 1% | 833.33 nM 0.55% | 10000 nM -1.44%

CC(C)=CCC[C@]1(C)C=Cc2c(O)c3c(c(CC=C(C)C)c2O1)O[C@]12C(=C[C@@H]4C[C@H]1C(C)(C)O[C@@]2(C/C=C(/C)C(=O)O)C4=O)C3=O [gambogic-acid]
inactive: 1 nM 2.13% | 8.33 nM -0.37% | 100 nM 0.38% | 833.33 nM 4.87% | 10000 nM -14.3%

COc1ccc(Cl)cc1C(=O)NCCc1ccc(C(=O)O)cc1 [meglitinide]
inactive: 1 nM 2.2% | 8.33 nM 0.5% | 100 nM 1.3% | 833.33 nM 0.11% | 10000 nM 1.33%

O=[N+]([O-])c1cnc(Sc2nnc(O)n2-c2ccc3c(c2)OCCO3)s1
inactive: 1 nM 0.17% | 8.33 nM 0.75% | 100 nM 1.8% | 833.33 nM 0.05% | 10000 nM -17.7%

CCC(CC)O[C@@H]1C=C(C(=O)O)C[C@H](N)[C@H]1NC(C)=O [oseltamivir-carboxylate]
inactive: 1 nM -1.71% | 8.33 nM 0.87% | 100 nM 0.49% | 833.33 nM 1.32% | 10000 nM -0.82%

CCCCCCCCCCCCCCCC(=O)OC(C)C [isopropyl-palmitate]
inactive: 1 nM -1.17% | 8.33 nM -0.59% | 100 nM 0.66% | 833.33 nM 1.48% | 10000 nM -2.42%

CCN1/C(=C/C(C)=O)Sc2ccc(OC)cc21
inactive: 1 nM 1.8% | 8.33 nM 1.75% | 100 nM -2.1% | 833.33 nM 0.11% | 10000 nM 0.79%

CCn1cc(C(=O)O)c(=O)c2cc(F)c(N3CCNCC3)cc21 [norfloxacin]
inactive: 1 nM 2.7% | 8.33 nM 2.29% | 100 nM 3.02% | 833.33 nM -0.29% | 10000 nM 3.46%

NC(=S)N/N=C/c1coc2ccccc2c1=O.[Cl][Cu][Cl]
inactive: 1 nM 0.84% | 8.33 nM -0.38% | 100 nM 1.98% | 833.33 nM -0.55% | 10000 nM 2.4%

OC[C@@H](O)[C@H]1O[C@@H]2O[C@H](C(Cl)(Cl)Cl)O[C@@H]2[C@H]1O [chloralose]
inactive: 1 nM 1.75% | 8.33 nM 3.01% | 100 nM 2.94% | 833.33 nM -0.88% | 10000 nM -0.85%

Cc1ccccc1-c1cc(N2CCN(C)CC2)ncc1N(C)C(=O)C(C)(C)c1cc(C(F)(F)F)cc(C(F)(F)F)c1 [netupitant]
inactive: 1 nM 0.76% | 8.33 nM 0.01% | 100 nM -1.38% | 833.33 nM -1.26% | 10000 nM 8.28%

C[C@H]1[C@@H](O)O[C@@H]2O[C@@]3(C)CC[C@H]4[C@H](C)CC[C@@H]1[C@@]24OO3
inactive: 1 nM 0.99% | 8.33 nM 1.14% | 100 nM 1.39% | 833.33 nM 1.43% | 10000 nM 0.11%
